cytoskel mod: modifiers of cytoskeleton assembly. HUVEC TNFa F-actin phalloidin imaging, high content. AID 836. inhibition, % at 2 µM. actives 0.18% (n = 91,000);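 active = inhibition above the batch mean plus 3 SD and confirmed as a hit by visual image inspection, cut at about 30% in these data, passing the limit was not always enough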
VCAM1 TNFa inh: reduces TNF alpha induced VCAM1 expression in HUVEC. HUVEC TNFa-induced VCAM-1 immunofluorescence, high-content imaging. inhibition, % at 2 µM. actives 0.48% (n = 95,000);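 active = inhibition above the batch mean plus 3 SD, with images confirmed as a hit by eye, cut at about 37% in these data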;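 note: 0% = TNF-stimulated DMSO wells and 100% = unstimulated control wells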
HUVEC tox TNFa: HUVEC cytotoxicity counter-screen, TNF alpha stimulated; cell count reduction, % at 2 µM; actives 0.17% (n = 93,000); HUVEC TNFalpha-stimulated, Hoechst cell count, imaging;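 active = cell count reduction exceeding the screen mean by over 5 SD, scaled to untreated wells per plate, cut at about 78% in these data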;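 note: cells counted after 24 h of TNF alpha exposure following the 1 h pretreatment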
E-sel TNF inh: TNF alpha driven E-selectin expression inhibition; HUVEC TNFa-induced E-selectin immunofluorescence, high content; inhibition, % at 2 µM; actives 0.71% (n = 120,000); AID 1246;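 active = inhibition above the batch mean plus 3 SD, and confirmed as a hit on visual image review, cut at about 43% in these data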;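 note: 0% = TNF-stimulated DMSO wells and 100% = unstimulated control wells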
INS promoter inh: TRM-6 insulin promoter activity inhibition | TRM-6 cells (human fetal islet line), insulin promoter-eGFP reporter, imaging; reporter expression induced with tamoxifen | inhibition, % at 2 µM | actives 0.9% (n = 130,000) | AID 1273;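 active = inhibition above the mean plus 3 SD, with well images judged a real hit on visual review, cut at about 60% in these data, passing the limit was not always enough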
Phagocyt inh: blocks phagocytosis by macrophages; AID 1029; actives 0.07% (n = 110,000); J774A.1 macrophage IgG-bead phagocytosis, imaging; inhibition, % at 5 µM;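 active = inhibition above the mean of the plate negative controls plus 5 SD, cut at about 13% in these data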;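 note: phagocytic index as fraction of beads internalized from green versus red external bead signal; plate controls were DMSO negative control for no effect and cytochalasin-D positive control for full effect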
Numbers without * were called inactive; ? = inconclusive; · = no result shown; [ ] = another dose, or the depositor's remark. Most compounds without a hit are left out; they make up all but 1.6% or so of the library.

SMILES | cytoskel mod | VCAM1 TNFa inh | HUVEC tox TNFa | E-sel TNF inh | INS promoter inh | Phagocyt inh
CS(=O)(=O)N1CCN(c2ccccc2NC(=O)c2ccc3ccccc3c2)CC1 | 5 | 21 | -25 | 4 | 28 | ·
COc1ccc(-c2cc3ccccc3oc2=O)cc1NC(=O)c1ccc([N+](=O)[O-])o1 | 0 | 74* | · | 43 | -33 | ·
C=CCSc1nc2ccccc2n1S(=O)(=O)c1ccc(C)cc1 | 7 | -13 | -16 | -38 | 95* | ·
Cc1ccccc1C(=O)c1cccn1CC(=O)NCc1ccco1 | 17 | -1 | -15 | 62* | · | ·
O=C(c1ccc(Cl)cc1)N1CCCOC1 | · | 100* | 75 | -15 | 10 | 0
Cc1ccc(N(CCC(=O)Nc2nnc(C3CC3)s2)S(=O)(=O)c2ccccc2)cc1 | · | · | · | 15 | -42 | -6
COc1cccc(C2CC(=O)Nc3cc(OC)c(OC)c(OC)c32)c1OC (centres undefined) | -5 | 18 | -8 | 10 | 13 | 44*[artifact]
Cc1cccc(C)c1NC(=O)COC(=O)Cc1ccsc1 | · | · | · | -7 | 67* | -7
O=C(CCc1c[nH]c2ccccc12)N1CCN(c2ccc(O)cc2)CC1 | · | · | · | -14 | 19 | ·
Cc1ccc2c(c1)C(c1ccccc1)N(C(=O)C(C)C)CC(=O)N2 (centres undefined) | · | · | · | · | · | -1
CC1CCC(n2c(=S)[nH]c3ccccc3c2=O)CC1 (centres undefined) | -1 | -8 | -33 | 6 | 80* | 0
CCOC(=O)/C(C#N)=C\c1ccc(OCC(=O)Nc2ccc(C)cc2C)c(OC)c1 | -43 | 0 | -3 | -2 | -8 | ·
COc1ccc(O)c(C(=O)c2coc(=N)c(C(=O)Nc3ccc(SC(F)F)cc3)c2)c1 | · | · | · | · | -82 | ·
COC(=O)CSc1nc2nc(C)c(Br)cc2[nH]1 | ? | ? | 100* | 11 | 17 | -2
CCN(CC)c1ccc(C2C(C(=O)OCCOC)=C(C)NC3=C2C(=O)CC(C)(C)C3)cc1 (centres undefined) | -44 | 2 | -12 | 61* | · | 1
O=c1cc(C(F)F)oc2c1ccc1ccccc12 | · | · | · | 93* | · | 0
COC(=O)[C@H]1C[C@@H]1[C@H](NC(=O)c1ccccc1)c1ccccc1 | · | · | · | · | -62 | ·
Cc1ccnc(NC(=O)Nc2ccc3c(c2)N(C)C(=O)CS3)c1 | · | · | · | -3 | -93 | 0
COc1cc(NC(=O)c2ccco2)c(OC)cc1NC(=O)Nc1ccc(Cl)cc1 | 6 | 4 | -44 | · | · | -2
O=C(CSc1nnc(-c2ccccc2NC(=O)c2ccccc2)o1)OC1CCCCC1 | 11 | 1 | -36 | 12 | -25 | ·
O=C(O)CCC(=O)NC1CCCCCCC1 | 100* | · | · | -68 | -411 | 6
O=C(N/N=C/C=C/c1ccco1)c1cccnc1 | 0 | 22 | -3 | 6 | 100* | 0
COc1ccc(Nc2nc(N3CCCC3)nc3ccccc23)c(OC)c1 | 6 | 94* | 6 | -16 | 35 | -1
O=C1C2ON(c3ccccc3)C(c3ccncc3)C2C(=O)N1c1ccccc1 (centres undefined) | -1 | 6 | -22 | · | 73* | ·
COc1ccc(N(C(=O)CS(=O)CC(=O)Nc2ccc(F)cc2)C(C(=O)NC2CCCCC2)c2cccs2)cc1 (centres undefined) | · | · | · | -10 | -50 | -3
SMILES | cytoskel mod | VCAM1 TNFa inh | HUVEC tox TNFa | E-sel TNF inh | INS promoter inh | Phagocyt inh
COc1ccc(CCNC(=O)C(=O)Nc2ccc3c(c2)OCO3)cc1OC | · | · | · | -9 | -29 | ·
COc1ccc(NC(=O)N2CCCCC2)cc1 | 1 | 1 | -14 | -6 | 80* | 0
COC(=O)Nc1ccc(S(=O)(=O)Nc2ccc(O)cc2)cc1 | 9 | 7 | -20 | 4 | 79* | ·
CC(C)CSc1nnc(N)s1 | 4 | -7 | -14 | -12 | 18 | -1
COc1ccc(-c2nnc(SCCC(=O)O)n2-c2ccccc2)cc1OC | 2 | 9 | 0 | -12 | -7 | 1
O=C(Cn1nc(-c2cccc([N+](=O)[O-])c2)c2ccccc2c1=O)Nc1cccnc1 | -8 | 6 | -10 | -47 | -20 | -1
O=C(Nc1ccc(Cl)cc1)c1cc2nc(-c3ccco3)cc(C(F)(F)F)n2n1 | -12 | 6 | -27 | 78* | 71* | 0
COc1ccc(CC(=O)NC(C)c2nnc(SCCOc3ccc(OC)cc3)n2C)cc1 (centres undefined) | 7 | 8 | 83* | 10 | -34 | 0
O=C(CCCNC(=O)/C(=C/c1ccc(F)cc1)NC(=O)c1ccccc1)OCc1ccccc1 | · | · | · | · | · | -5
Cc1cc(C)cc(OCC(=O)NNC(=O)C2CCCO2)c1 (centres undefined) | · | · | · | · | -14 | ·
COc1ccc2cc(C#N)c(NC(C)C)nc2c1 | 0 | -15 | -3 | -13 | 86* | -1
Cc1ccc(S(=O)(=O)N(CC(=O)NCc2ccco2)Cc2ccc(F)cc2)cc1 | 100* | · | · | -26 | -372 | -1
COc1ccccc1N1CCN(c2cc(N3CCCC3)nc(C)n2)CC1 | -28 | 12 | 29 | 100* | 0 | ·
COc1ccc(CC(=O)Nc2cccc(SC)c2)cc1 | · | · | · | · | · | -1
COc1cccc(/C=C/C(=O)OCC(=O)Nc2ccc(Cl)c(S(=O)(=O)N(C)C)c2)c1 | · | · | · | 69* | 0 | ·
N#CC(C#N)=C/C(C#N)=C(/N)N1CCN(c2ccc(Cl)cc2)CC1 | 26 | -1 | -3 | 97* | · | ·
CO/C([O-])=N/c1c[n+](-c2ccc(Cl)cc2)no1 | 30 | -4 | -8 | 59* | 9 | 0
COc1cccc(CNC(=O)C2CCN(S(=O)(=O)N3CCCCC3)CC2)c1 | 16 | 3 | -2 | 0 | 15 | -2
CCN(CC)CCNC(CC(=O)Nc1ccc(Cl)cc1Cl)C(=O)O (centres undefined) | 9 | 17 | 7 | -7 | 94* | ·
O=[N+]([O-])c1ccc(/C=N/n2c(COc3ccccc3)n[nH]c2=S)cc1 | -3 | 43* | 53 | 30 | 57 | ·
CN(CC(=O)NCc1ccncc1)S(=O)(=O)c1ccc(F)cc1 | ? | ? | 100* | 16 | 14 | -1
CS(=O)(=O)N(CC(=O)Nc1ccc2c(c1)OCO2)c1ccc2c(c1)OCO2 | -13 | 16 | -11 | · | · | -2
CC(C)(C)NS(=O)(=O)c1ccc(CCC(=O)NCc2cccnc2)cc1 | 7 | 1 | 6 | -7 | 64 | 0
COc1ccc(C(=O)OCCNC(=O)c2c(Cl)nc3ccccn23)cc1 | -14 | -25 | 9 | 60* | -15 | -1
c1ccc(-c2nc(-c3cccs3)[nH]c2-c2ccccc2)cc1 | -2 | -8 | 2 | -2 | 50 | ·
SMILES | cytoskel mod | VCAM1 TNFa inh | HUVEC tox TNFa | E-sel TNF inh | INS promoter inh | Phagocyt inh
Cn1c(=N)n(CC(O)c2ccco2)c2ccccc21 (centres undefined) | -26 | -15 | -8 | · | -18 | 0
O=c1[nH]c(CN2CCN(c3ccccc3O)CC2)nc2ccccc12 | -15 | -2 | -41 | 5 | -61 | -1
Cc1nc(SCC(=O)NC(C)(C#N)C2CC2)c2c(-c3cccs3)csc2n1 (centres undefined) | · | · | · | -1 | -73 | -6
CC(C)(C)OC(=O)NNC(=O)Nc1ccccc1C(F)(F)F | · | · | · | · | -88 | ·
CCn1c(SCC(=O)NC(C)c2ccccc2)nc2ccccc21 (centres undefined) | -8 | 63* | 28 | -27 | 6 | -1
Cc1cc(C(=O)NCCCN(C)C)c2ccccc2n1 | · | · | · | -20 | 78* | ·
COc1ccc2nc(NC(=O)c3cccc(S(=O)(=O)N4CCOCC4)c3)sc2c1 | · | · | · | -14 | 74* | -2

Bioassay records (PubChem BioAssay)
